These results are taken from PubChem BioAssay AID2685 (National Center for Advancing Translational Sciences (NCATS), 2010).

The campaign covered roughly 320,000 compounds. About 2,100 (0.66%) were called active. Roughly 53% stayed inconclusive and do not appear here. This is one part of a sample in which actives are shown more often than they occur. The call rests on the fitted dose curve; in most records, active means well fitted inhibition curve with a large enough effect in the signal ratio, with a control signal flat (not every such curve was filed as active); inconclusive means small, poorly fitted or top-dose-only effect, or effect the other way, or a change in a side signal; inactive means flat fitted curve, though single readings scatter; the % refers to the signal ratio.
Potency means the concentration at half of the fitted maximal effect.

The test is described as follows: qHTS Assay for Lipid Storage Modulators in Drosophila S3 Cells.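 On cell number change: cells counted by Cell Tracker Red CMTPX staining in the red channel.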 On lipid storage change, negative = inhibition: on the % scale 0 is the no-effect control and ±100 the full control effect. To be noted: BODIPY lipid droplet fluorescence, 18-24 h, cells fed with added oleic acid; cell number change: measured here: cell count max response; series mostly up to 46.1 µM; lipid storage change, negative = inhibition: at the top concentration. Put shortly: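 Drosophila S3 cells got compounds at several concentrations plus oleic acid (400 uM solution). Laser-scanning cytometry with 488 nm excitation read lipid droplets at 500-530 nm and cells at 575-640 nm. Percent activity was relative to 20 uM Triacsin C.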
A general note: qHTS replaces the single test concentration by a dilution series.
On to `CC(C)(C)NC(=O)C(c1ccc(F)cc1)N(Cc1ccco1)C(=O)c1csnn1` (centres undefined), for which the “lipid storage change, negative = inhibition” value was 13.7% (inactive) and the cell number change was -0.0921%.

Take `CCOC(=O)C1(CC2CC2)CCN(C(=O)c2ocnc2C)CC1`: the “lipid storage change, negative = inhibition” value was -7.18% (inactive) and the cell number change turned out to be -6.88%.

For the compound `CCOC(=O)CN1NC2(CCC(C(C)(C)C)CC2)NC1=S` (centres undefined), the “lipid storage change, negative = inhibition” value was -2.81% (inactive) and the cell number change is 0.162%.

With `CCCC(=O)Nc1cccc(Oc2ccc3c(c2)C(=O)NC3=O)c1`, the Potency is 1.46 µM (active) and the cell number change is -28.1%.

In the case of `O=C(CN1C(=O)CCS(=O)(=O)c2ccccc21)NCc1ccc2c(c1)OCO2`, the “lipid storage change, negative = inhibition” value is 14.7% (inactive) and the cell number change is -18.6%.

As to `COc1ccc(C(=O)NCCOc2cccc(OC)c2)cc1`, the “lipid storage change, negative = inhibition” value is 14.8% (inactive) and the cell number change stood at 26.7%.

In the case of `Cc1cc(/C=C2/C(=O)N(C)C(=S)N2C)ccc1N1CCCC1`, the Potency was 4.47 µM (active) and the cell number change is -25.4%.

As to `C=C(C)Cn1c(CN(C)Cc2ccccc2)nc2c1c(=O)n(C)c(=O)n2C`, the Potency is 0.92 µM (active) and the cell number change is -21.1%.

Turning to `CC(=O)Nc1ccc(S(=O)(=O)Nc2nccc(C)n2)cc1`, the “lipid storage change, negative = inhibition” value was 5.67% (inactive) and the cell number change was 1.57%.

As to `COC(=O)CCN(C(=O)c1ccc(C)c([N+](=O)[O-])c1)c1ccccn1`, the “lipid storage change, negative = inhibition” value is 18% (inactive) and the cell number change is 16.9%.

As to `O=C1CC(C(=O)Nc2cc(Cl)ccc2Cl)n2ncnc2N1` (centres undefined), the cell number change is -2.1% and the lipid storage change, negative = inhibition was 6.51% [at 9.22 µM] (inactive).

Consider `CSC1=NCCN1C(=O)C12CC3CC(CC(C3)C1)C2`, for which the Potency is 1.3 µM (active) and the cell number change was found to be -43.3%.

As to `Cc1ccc(Nc2cnn(C34CC5CC(CC(CC(=O)O)(C5)C3)C4)c(=O)c2Cl)c(Cl)c1`, the “lipid storage change, negative = inhibition” value was 2.44% (inactive) and the cell number change was 5.36%.

As for `Cc1nc(CS(=O)c2ccc(Cl)cc2)cc(N2CCOCC2)n1` (centres undefined), the “lipid storage change, negative = inhibition” value was -9.48% (inactive) and the cell number change is -22.4%.

Take `C=CCNC(=O)c1ccc(N(Cc2ccccc2)S(C)(=O)=O)cc1`: the “lipid storage change, negative = inhibition” value was -16.3% (inactive) and the cell number change was determined as -6.36%.

Turning to `CCN(C(=O)CCC(=O)N(CC)c1ccccc1)c1ccccc1`, the call was inactive and the cell number change was -0.108%.

Turning to `Cc1cnc(C(=O)NNC(=O)c2ccc(Br)cc2)cn1`, the “lipid storage change, negative = inhibition” value is 14.5% (inactive).

As to `COC(=O)c1ccc(COc2ccccc2/C=N/NS(=O)(=O)c2ccccc2)cc1`, the “lipid storage change, negative = inhibition” value was -8.74% (inactive) and the cell number change is -14.9%.

Regarding `CCC(C)NC(=O)C(Cc1ccccc1)NS(=O)(=O)c1ccc2c(c1)CCC(=O)N2` (centres undefined), the Potency was 20.6 µM (active) and the cell number change was found to be 1.42%.

For `COc1cc(/C=C/C(=O)O)cc(S(=O)(=O)NCCO)c1OC`, the “lipid storage change, negative = inhibition” value is -2.02% (inactive) and the cell number change stood at -11.7%.

For the compound `COc1ccccc1C1=CC(=O)C[C@H](c2ccc(Cl)cc2)C1`, the “lipid storage change, negative = inhibition” value is 12.6% (inactive) and the cell number change came to -15.5%.

For `Cc1cc(C)cc(NC(=O)/C=C/c2ccc([N+](=O)[O-])s2)c1`, the “lipid storage change, negative = inhibition” value was -0.708% (inactive) and the cell number change stood at -13.6%.

On to `COc1ccc(NS(=O)(=O)c2ccc(C)c(C(=O)N(C)Cc3ccc(OC)cc3OC)c2)cc1`, for which the lipid storage change, negative = inhibition was -11.3% [at 0.0737 µM] (inactive).

In the case of `CCCNC(=O)COC(=O)c1ccc(N2CCCC2)c([N+](=O)[O-])c1`, the call was inactive and the cell number change is 10%.

Regarding `CCN(CC)S(=O)(=O)c1cc(OC)c(Cl)cc1OC`, the “lipid storage change, negative = inhibition” value is 21.7% (inactive) and the cell number change came out at 14.5%.

For the compound `N#Cc1ccc(Cl)cc1NC(=O)CNCc1cccs1`, the “lipid storage change, negative = inhibition” value was 18.5% (inactive) and the cell number change is 4.81%.

For the compound `CC(=O)c1c(C(C)=O)c(C)n(-c2ccc(C)c(NC(=O)c3ccccc3Cl)c2)c1C`, the “lipid storage change, negative = inhibition” value is 7.18% (inactive) and the cell number change is -18.6%.

With `N#Cc1c(Cl)nc(SCc2ccccc2)nc1-c1ccccc1`, the “lipid storage change, negative = inhibition” value was -0.854% (inactive) and the cell number change was -2.68%.

Regarding `CN(C(=O)c1ccc(F)c(S(=O)(=O)N2CCOCC2)c1)C1CCCCC1`, the “lipid storage change, negative = inhibition” value is 24.8% (inactive) and the cell number change stood at 0.139%.

Turning to `COc1cccc(CNC(=O)Cn2c(=O)n(CCC(=O)N3CCCCC3)c(=O)c3sccc32)c1`, the Potency is 4.11 µM (active) and the cell number change is -6.85%.

On to `COc1ccc(C2=NS(=O)(=O)N(C)C(C(=O)Nc3ccc(C(C)=O)cc3)=C2)cc1OC`, for which the “lipid storage change, negative = inhibition” value is 0.308% (inactive) and the cell number change amounted to 3.67%.

For `CCOC(=O)Cc1csc(NC(=O)/C=C/c2ccccc2Cl)n1`, the “lipid storage change, negative = inhibition” value was 12.2% (inactive) and the cell number change turned out to be -1.33%.

For the compound `Cc1cc(NS(=O)(=O)c2c(C)[nH]c(=O)[nH]c2=O)ccc1Br`, the “lipid storage change, negative = inhibition” value was 7.03% (inactive).

As for `Cc1cc(NC(=O)c2ccco2)ccc1NC(=O)c1ccco1`, the “lipid storage change, negative = inhibition” value was -6.74% (inactive) and the cell number change turned out to be 11.3%.

As to `O=C(CN1CCNC(=O)C1)NCCc1ccc(Cl)cc1Cl`, the “lipid storage change, negative = inhibition” value was -25.2% (inactive) and the cell number change worked out at -23.8%.

Take `Cc1ccc(NC(=O)CCC(=O)NNS(=O)(=O)c2ccc(Cl)cc2)cc1C`: the compound was called inactive and the cell number change was found to be -13.3%.

As to `CCSc1nnc(NC(=O)Nc2cccc(C)c2)s1`, the “lipid storage change, negative = inhibition” value is -12.7% (inactive) and the cell number change was 17%.

Turning to `CCCN(C(=O)COC(=O)CCOc1ccccc1)c1c(N)n(Cc2ccccc2)c(=O)[nH]c1=O`, the Potency was 14.6 µM (active) and the cell number change is -10.8%.

As to `C#CCOc1ccc(C2C3=C(CC(C)(C)CC3=O)N(CC(=O)O)C3=C2C(=O)CC(C)(C)C3)cc1`, the “lipid storage change, negative = inhibition” value is -19.8% (inactive) and the cell number change was -0.525%.

As for `COc1ccc(C)cc1NC(=O)C1CCC(CNc2c(N3CCOCC3)c(=O)c2=O)CC1` (centres undefined), the “lipid storage change, negative = inhibition” value is 9.49% (inactive) and the cell number change came to 18.9%.

Regarding `Cc1cc(=O)oc2cc(Oc3ccc(C(N)=O)cc3[N+](=O)[O-])ccc12`, the “lipid storage change, negative = inhibition” value is 0.639% (inactive) and the cell number change was determined as 5.31%.

For `CCOc1ccc(N2C(=O)C3ON(c4ccccc4)C(c4ccco4)C3C2=O)cc1` (centres undefined), the “lipid storage change, negative = inhibition” value was -14.5% (inactive) and the cell number change is -16.3%.

Take `CCCNc1c(NS(=O)(=O)c2ccc(C)c(C)c2)c(=O)oc2ccccc12`: the Potency was 0.291 µM (active) and the cell number change was -4.13%.

Consider `CCN(CC)CC(=O)Nc1cccc2c1C(=O)c1ccccc1C2=O`, for which the “lipid storage change, negative = inhibition” value is 2.18% (inactive) and the cell number change is 7.09%.

With `Cc1ccc(C(=O)NC(C(=O)OCc2cn3cc(Cl)ccc3n2)C(C)C)cc1` (centres undefined), the Potency was 5.17 µM (active) and the cell number change is 6.32%.

For `C/C(=N\NC(=O)c1nn(C)c(C)c1Br)c1ccc(NC(=O)C2CCCC2)cc1`, the compound was classed as inactive and the cell number change is -25.5%.
